Screening data from PubChem.
The list is not random: actives were taken first. Their share in the collection is about 21%.
Pf growth 96h = inhibits malaria parasite growth, 96 h | P. falciparum luciferase reporter growth, 96 h | Potency, µM (top dose mostly 28.7 µM), actives largely listed as inhibitors | hit rate 6.9% among 320,000
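Parasite growth measured via integrated firefly luciferase reporter in P. falciparum. Infected erythrocytes at 2% hematocrit, 0.05% parasitemia final were treated 96 hours at 37 C under 5% CO2, and luminescence was read.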
AMA1-RON2 inh = AMA1-RON2 (P. falciparum) interaction inhibition | AlphaScreen AMA1-biotinylated RON2 peptide binding | Potency, µM (highest dose often 58.2 µM), most hits filed as inhibitors | hit rate 0.2% among 360,000 | AID 720542; note: nearly all actives have a fitted effect of over 45% in size
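AMA1 (3D7) with his tag at 25 nM final met compounds first, then biotinylated RON2 peptide at 25 nM; detection used donor plus acceptor beads, 10 µg/mL apiece, read by AlphaScreen after 30 min at room temperature.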
Shiga toxin inh = blocks Shiga toxin action in Vero cells. Vero cells, Shiga toxin protein synthesis inhibition reporter. inhibition, % at 38.7 µM. hit rate 9.2% among 290,000; in the data active = inhibition mostly above about 28%, no sharp cut-off; inactive = mostly below about 43%
Pf growth 48h = inhibits P. falciparum growth in the first generation, 48 h | P. falciparum luciferase growth in erythrocytes, 48 h | Potency, µM (highest dose often 28.7 µM), usual class: inhibitors | hit rate 5.9% among 310,000
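Read-out is firefly luciferase luminescence from an integrated reporter in P. falciparum, so falling signal marks reduced parasite growth. Infected erythrocytes were at 2% hematocrit and 0.1% parasitemia (final) in Albumax-supplemented RPMI 1640.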
HCV inh = HCV inhibition; Huh7.5.1 HCVcc-Cre infection, luciferase reporter, 44 h; Potency, µM (top dose mostly 41.8 µM), hits mostly inhibitors; hit rate 3.4% among 340,000; AID 651820
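HCVcc-Cre virus at an moi near 0.5 was added right after compound to cells cultured 4 h from seeding (1,000 cells/well). Luciferase activity was determined 44 h later, 15 min after substrate addition at RT.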
Cycloheximide cs = counter-screen hit for Shiga toxin inhibitors, cycloheximide. cell reporter, cycloheximide protein synthesis inhibition counterscreen. max response, %. hit rate 12% among 300,000. AID 2314; in the data active = max response mostly above about 13%, no sharp cut-off; inactive = mostly below about 14%; note: read at 38.3 µM for the half of the compounds with a filed dose
Hits are given with their value; [ ] = remark or other dose. Unless noted, calls come from the whole dose curve; as a rule, active = well fitted curve in the direction sought with a large enough effect; inconclusive = small, poorly fitted or top-dose-only effect, or another doubt; inactive = no such curve, though single readings can be large; an effect the other way counts as inactive or inconclusive.

For O=c1cc(CO)[nH]cc1OCc1ccccc1 the results were Pf growth 96h inactive, AMA1-RON2 inh inactive, Shiga toxin inh inactive, Pf growth 48h inactive, HCV inh inactive and Cycloheximide cs inactive.
Cc1ccc(CSc2nnc(CNc3ccc(F)cc3)o2)cc1 was read as Pf growth 96h inactive, AMA1-RON2 inh inactive, Shiga toxin inh inactive, Pf growth 48h inactive, HCV inh inactive and Cycloheximide cs inactive.
Screening Cc1cc(OCC(=O)N(C)Cc2ccccc2)ccc1Cl returned Pf growth 96h inconclusive, AMA1-RON2 inh inactive, Shiga toxin inh 24, Pf growth 48h inactive, HCV inh inactive and Cycloheximide cs 28.
For CN(C)CCCN(C(=O)c1ccc(Br)s1)c1nc2cc3c(cc2s1)OCO3 the results were Pf growth 96h inconclusive, AMA1-RON2 inh inactive, Shiga toxin inh inactive, Pf growth 48h inactive, HCV inh inconclusive and Cycloheximide cs inactive.
Screening O=C(NCCO)c1cccc(-c2cnc3cccnn23)c1 returned AMA1-RON2 inh inactive.
Screening COc1cc(/C=N\NC(=O)CN2CCOCC2)ccc1OCC(=O)Nc1ccc(C)c(C)c1 returned Pf growth 96h 9.3µM, AMA1-RON2 inh inactive, Shiga toxin inh 35, Pf growth 48h inconclusive, HCV inh inactive and Cycloheximide cs 14.
O=C(COC(=O)c1ccc(S(=O)(=O)N2CCOCC2)cc1)NCc1ccco1 was read as AMA1-RON2 inh inactive.
For Cc1ccc(NC(=O)C2CCCN(c3ncccn3)C2)cc1F (configuration not stated) the results were Pf growth 96h inactive, AMA1-RON2 inh inactive, Shiga toxin inh inactive, Pf growth 48h inactive and Cycloheximide cs 23.5.
`O=C(Cc1cccs1)N=Nc1c(O)[nH]c2ccc(Br)cc12` gave Pf growth 96h inactive, AMA1-RON2 inh inactive, Shiga toxin inh inactive, Pf growth 48h inactive, HCV inh inconclusive and Cycloheximide cs inactive.
Screening Cc1cn([C@H]2C[C@H](O)[C@@H](/C=C/C(=O)NCCN3CCCCC3)O2)c(=O)[nH]c1=O returned AMA1-RON2 inh inactive.
For Cc1cc(C(=O)Nc2ccc(C)c(C)c2)n(-c2ccccc2)n1 the results were Pf growth 96h inactive, AMA1-RON2 inh inactive, Shiga toxin inh inactive, Pf growth 48h inactive[0.00184 µM], HCV inh inactive and Cycloheximide cs inactive.
For Cc1ccc(NC(=O)CSc2nc3ccccc3nc2N2CCCC2)cc1 the results were Pf growth 96h inactive, AMA1-RON2 inh inactive, Shiga toxin inh 32.5, Pf growth 48h inconclusive, HCV inh inconclusive and Cycloheximide cs 20.9.
Screening CC(=O)c1ccc(Oc2nc(-c3cccnc3)nc3ccccc23)cc1 returned Pf growth 96h inactive, AMA1-RON2 inh inactive, Shiga toxin inh inactive, Pf growth 48h inconclusive, HCV inh 11µM and Cycloheximide cs inactive.
`COc1ccccc1N1CCN(C(=O)c2coc(=O)c(Br)c2)CC1` gave Pf growth 96h inactive, AMA1-RON2 inh inactive, Shiga toxin inh 81, Pf growth 48h inconclusive, HCV inh inactive and Cycloheximide cs 40.
For O=C(Nc1cccnc1)Nc1ccccc1Cl the results were AMA1-RON2 inh inactive, Shiga toxin inh inactive, Pf growth 48h inactive, HCV inh inconclusive and Cycloheximide cs 26.
For O=[N+]([O-])c1ccc(COc2cccc(CNc3ccc(Br)cc3)c2)cc1 the results were Pf growth 96h inconclusive, AMA1-RON2 inh inconclusive, Shiga toxin inh inactive, Pf growth 48h inactive, HCV inh inconclusive and Cycloheximide cs inactive.
`C[n+]1ccccc1/C=C/c1c(F)cccc1F` gave Pf growth 96h inconclusive, AMA1-RON2 inh inactive, Shiga toxin inh inactive, Pf growth 48h 13µM, HCV inh inconclusive and Cycloheximide cs inactive.
Screening COc1ccc(OC)c(Nc2nc(-c3sc(N)nc3C)cs2)c1 returned AMA1-RON2 inh inactive, Shiga toxin inh inactive, Pf growth 48h 15µM, HCV inh inconclusive and Cycloheximide cs inactive.
`CSc1ccc(S(=O)(=O)NC2CC3CCC2C3)cc1` (configuration not stated) gave Pf growth 96h inconclusive, AMA1-RON2 inh inactive, Pf growth 48h inactive, HCV inh inactive and Cycloheximide cs inactive.
For CC(=O)C1=CCC(c2ccc(Cl)cc2)N(S(=O)(=O)c2ccccc2C)C1 (configuration not stated) the results were AMA1-RON2 inh inactive.
Cc1ccccc1CN(C)C(=O)[C@H](Cc1ccccc1)NC(=O)c1ccco1 was read as Pf growth 96h 8.3µM, AMA1-RON2 inh inactive, Pf growth 48h inconclusive and HCV inh inactive.
For COc1ccccc1CN1C[C@@H]2C[C@@H](c3ccc(C)c(C)c3)N3CCC[C@@]23C1=O the results were Pf growth 96h 10µM, AMA1-RON2 inh inactive, Shiga toxin inh inactive, Pf growth 48h inconclusive, HCV inh inconclusive and Cycloheximide cs inactive.
For Cc1ccc(-c2nnc(Nc3ccc(C(N)=O)cc3)c3ccccc23)cc1S(=O)(=O)NCC1CCCO1 (configuration not stated) the results were Pf growth 96h inconclusive, AMA1-RON2 inh inactive, Shiga toxin inh inactive, Pf growth 48h 8.28µM, HCV inh inactive and Cycloheximide cs inactive.
For S=C(NCCN1CCOCC1)Nc1ccc(Cl)cc1 the results were Pf growth 96h inactive, AMA1-RON2 inh inactive, Shiga toxin inh inactive, Pf growth 48h inactive, HCV inh inactive and Cycloheximide cs inactive.
For c1ccc(Oc2cccc(OCCCn3cncn3)c2)cc1 the results were Pf growth 96h inactive, AMA1-RON2 inh inactive, Shiga toxin inh inactive, Pf growth 48h inactive, HCV inh inactive and Cycloheximide cs inactive.
Cc1c(Cl)cccc1NC(=O)CSc1nncn1-c1ccccn1 was read as Pf growth 96h inactive, AMA1-RON2 inh inactive, Shiga toxin inh inactive, Pf growth 48h inactive, HCV inh inactive and Cycloheximide cs inactive.
Cc1cccc(C(O)c2ncc(-c3ccc(F)cc3)[nH]2)c1C (configuration not stated) was read as AMA1-RON2 inh inactive.
For O=S1(=O)C[C@H](N2CCOCC2)[C@@H](COCc2ccccc2)N1 the results were AMA1-RON2 inh inactive.
COc1ccc(OC)c(NC(=S)NCc2ccc(S(N)(=O)=O)cc2)c1 was read as Pf growth 96h inconclusive, AMA1-RON2 inh inactive, Shiga toxin inh inactive, Pf growth 48h inactive, HCV inh inactive and Cycloheximide cs inactive.
CCN(CC)C(=O)COc1ccc(/C(C)=N/Nc2ncc(Cl)cc2Cl)cc1 was read as Pf growth 96h inactive, AMA1-RON2 inh inactive, Shiga toxin inh 66, Pf growth 48h inactive, HCV inh 11µM and Cycloheximide cs 28.
For COC(=O)C[C@@H]1C=C[C@@H](NC(=O)NC2CCCC2)[C@@H](CO)O1 the results were AMA1-RON2 inh inactive.
